This note sets out measurements from PubChem BioAssay (NCATS).

Experiment [1] deals with Lysosomal acid glucosylceramidase (Homo sapiens) (UniProt P04062). The experiment is described as follows: Glucocerebrosidase-p2 (AID 348; in the data active means potency below about 10 µM; further: potency means the concentration at half of the fitted maximal effect). To be noted: purified GBA, blue fluorogenic substrate, 40 min. In outline:
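Normal human glucocerebrosidase (0.2 nM) with blue fluorogenic substrate (80 uM final) in citrate/phosphate pH 5.9 with 10mM sodium taurocholate, 0.01% tween-20; 40 min RT, NaOH/glycine stop; fluorescence Ex 365/Em 440; AC50 from a titration from 0.6 nM upwards.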

The nature of experiment [2]: AP1 Signaling Pathway (AID 357; active means well fitted curve in either direction with a large enough effect, not every such curve was filed as active;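 further: ME-180 reporter cells stimulated with EGF at its EC50 level; on the % scale 0 is the no-effect control and ±100 the full control effect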). To be noted: ME-180 AP-1-bla reporter, EGF-induced, beta-lactamase ratio, 5 h; at 7.69 µM (top of the series) unless noted. Put shortly:
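AP-1-bla ME-180 cells, Opti-MEM + 0.5% dialyzed FBS, plated overnight 37 °C. Cpd titration + EC50 EGF, 5 h 37 °C. CCF4 2.5 h RT; ex 405, em 460/530 ratio → %activity, AC50.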

For experiment [3], the target named is Cytochrome P450 1A2 (Homo sapiens) (UniProt P05177). The experiment is described as follows: p450-cyp1a2 (AID 410; calls by dose curve; further: potency means the concentration at half of the fitted maximal effect). To be noted: recombinant CYP1A2, luciferin-ME demethylation, luminescence; series mostly up to 57 µM. Put shortly: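 20nM CYP1A2, 100uM Luciferin-ME (=Km), 100mM KPO4; cpd 10 min RT; +NADPH regen, 60 min RT; stop/detect 20 min; luminescence. Normalized to furafylline 57 uM = full inhibition.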

A short description of experiment [4]: NFAT Signaling Pathway (AID 444; active means well fitted curve in either direction with a large enough effect, not every such curve was filed as active;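 further: carbachol stimulus at about its EC50 of 1 µM final; on the % scale 0 is the no-effect control and ±100 the full control effect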). To be noted: Jurkat NFAT-bla M1, carbachol, beta-lactamase ratio, 5 h; at 7.69 µM (top of the series) unless noted. In outline: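 Jurkat cells with NFAT-driven β-lactamase reporter and co-expressed M1 receptor, stimulated with carbachol (final 1 uM, ~EC50), compound titration, 5 h at 37 °C. CCF4 loaded 1 h at RT; 460/530 nm ratio gave %activity and AC50.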

A short description of experiment [5]: Stat Signaling Pathway (AID 446; active means well fitted curve in either direction with a large enough effect, not every such curve was filed as active;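 further: ME-180 cervical cancer cells given 40 pM IL-6 alongside compound; SIE-controlled beta-lactamase reporter measured as 460/530 nm FRET emission ratio; on the % scale 0 is the no-effect control and ±100 the full control effect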). To be noted: ME-180 (cervical carcinoma) SIE beta-lactamase reporter, IL-6 stimulated, 5 h; at 7.69 µM (top of the series) unless noted. In outline: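 Compound effects on IL-6-induced STAT reporter activity were measured in ME-180 cells. After overnight culture, cells were co-treated with 40 pM IL-6 for 5 hrs before beta-lactamase substrate loading at room temperature.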

In experiment [6] the target is Glucocorticoid receptor (Homo sapiens) (UniProt P04150). The experiment is described as follows: GR-GFP Redistribution (AID 450;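 active means compounds whose dose series gives a full or clear partial fitted curve of increased nuclear translocation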; further: potency means the concentration at half of the fitted maximal effect). To be noted: U2OS GR-GFP nuclear translocation, laser cytometry, 2 h.
Experiment [7] shares this target. The experiment is described as follows: GR-EFC Redistribution (AID 451; calls by dose curve; further: potency means the concentration at half of the fitted maximal effect). To be noted: CHO-K1 GR-EFC translocation, beta-gal luminescence, 2 h. In outline:
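CHO-K1 cells expressing nuclear EA and GR-ED fragments of b-gal; compounds titrated up to 46 uM final, 2 h at 37 C. GR nuclear translocation read as complemented b-gal luminescence after 1 h RT detection.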

The target in experiment [8] is 3',5'-cyclic-AMP phosphodiesterase 4B (Homo sapiens) (UniProt Q07343). The experiment is described as follows: qHTS Assay for Inhibitors of PDE-IV (AID 607; active means well fitted activation curve with a large enough effect in the main read-out, with a control signal flat, not every such curve was filed as active; further: % of control where 0% means no effect). To be noted: HEK293 ACTOne CNG channel cells, membrane potential fluorescence; series mostly up to 22.9 µM. In outline: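 ACTOne HEK293 cells carry a modified cAMP-gated CNG channel and express endogenous PDE4; plated 1000 cells/well, compounds up to 22.9 uM final. Membrane-potential dye fluorescence (ex 535/em 590) was read; parental cells received 10 uM forskolin + 100 uM RO 20-1724.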

Experiment [9] addresses Cytochrome P450 3A4 (Homo sapiens) (UniProt P08684). The experiment is described as follows: qHTS Assay for Inhibitors and Substrates of Cytochrome P450 3A4 (AID 884). Further: potency means the concentration at half of the fitted maximal effect; nearly all actives have a fitted effect of over 50% in size. To be noted: recombinant CYP3A4, Luciferin-PPXE luminescence; series mostly up to 57.1 µM. In outline: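 Luminescent readout of luciferin produced by CYP3A4 (20 nM) dealkylation of Luciferin-PPXE, 25 uM (its KM). NADPH-driven reaction ran 60 min at RT after 10 min compound preincubation; data scaled to 57 uM ketoconazole as 100% inhibition.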
(In general: Quantitative high-throughput screening tests each substance at several concentrations.)

For experiment [10] the target is unchanged. The experiment is described as follows: qHTS Assay for Activators of Cytochrome P450 3A4 (AID 885). Further: nearly all actives have a fitted effect of over 65% in size. To be noted: recombinant CYP3A4, Luciferin-PPXE luminescence, 60 min; series mostly up to 57.1 µM. Put shortly: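 CYP3A4 activity: Luciferin-PPXE O-dealkylation, 25uM substrate, 200mM KPO4, RT throughout. Read-out is luciferase luminescence; higher values reflect activation.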

The target of experiment [11] is Dual specificity protein kinase CLK4 (Homo sapiens) (UniProt Q9HAZ1). The experiment is described as follows: qHTS Assay for Inhibitors of CDC-like Kinase 4 (Kinase-Glo Assay) (AID 1770). Further: nearly all actives have a fitted effect of over 65% in size. Further: potency means the concentration at half of the fitted maximal effect. To be noted: recombinant Clk4, Kinase-Glo ATP depletion luminescence; series mostly up to 66.7 µM. Put shortly: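 Substrate mix (RS peptide 100 uM, ATP 1 uM) dispensed, compound pinned in, then Clk4 added to 25 nM final. Incubated 4.5 h at RT; Kinase-Glo reagent added, luminescence read after 5 min.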

Experiment [12] has the same target. The experiment is described as follows: qHTS Assay for Inhibitors of CDC-like Kinase 4 (ADP-Glo Assay) (AID 1771). Further: nearly all actives have a fitted effect of over 70% in size. Further: potency means the concentration at half of the fitted maximal effect. To be noted: recombinant CLK4, ADP-Glo luminescence; series mostly up to 80 µM. Put shortly: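 25 nM Clk4, 100 uM RS peptide, 1 uM ATP (final); 2 mM MgCl2, 0.5 mM EGTA, 2.5 mM DTT, 0.01% Triton X-100; 1 hr RT. ADP-Glo readout: ATP depletion 45 min, conversion/luciferase 30 min, luminescence.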

The target is the same in experiment [13]. The experiment is described as follows: qHTS Assay for Inhibitors of CDC-like Kinase 4 (ADP-FP Assay) (AID 1795). Further: nearly all actives have a fitted effect of over 60% in size. Further: potency means the concentration at half of the fitted maximal effect. To be noted: Transcreener ADP fluorescence polarization; series mostly up to 50 µM. In outline:
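Clk4 6.25 nM; RS peptide 100 uM; ATP 1 uM; 25 mM Tris pH 7.5, 10 mM MgCl2; 1 h reaction. ADP detected via antibody/orange tracer FP displacement; TG003 positive control.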

Experiment [14] has as its target Ubiquitin carboxyl-terminal hydrolase 1 (Homo sapiens) (UniProt O94782). The experiment is described as follows: Inhibitors of USP1/UAF1: Pilot qHTS (AID 504865).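 Further: rhodamine fluorescence freed from ubiquitin-rhodamine substrate followed over time; top concentration of the series differs between compounds; on the % scale 0 is the no-effect control and ±100 the full control effect; nearly all actives have a fitted effect of over 35% in size.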 To be noted: purified USP1/UAF1, Ub-rhodamine cleavage fluorescence; series mostly up to 54.9 µM. Put shortly:
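In 50mM HEPES pH 7.8 containing 0.5mM EDTA, 1mM TCEP, 0.1 mg/ml BSA and 0.01% Tween-20, 1nM USP1/UAF1 is exposed to compound for 15 min, then Ub-Rho (150nM final) is added and fluorescence is read over time.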

Experiment [15] can be described thus: Primary qHTS for small molecule stabilizers of the endoplasmic reticulum resident proteome: Secreted ER Calcium Modulated Protein (SERCaMP) assay (AID 1508630). Further: on the % scale 0 is the no-effect control and ±100 the full control effect. To be noted: SH-SY5Y GLuc-SERCaMP (Gaussia luciferase released on ER calcium loss) secretion, thapsigargin, luminescence; series mostly up to 38.4 µM. In outline:
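The SH-SY5Y reporter protocol was run at 3 concentrations up to 38.3 uM (primary) or 11 concentrations (follow-up): 16 h compound, 100 nM thapsigargin for 4 h, then extracellular luciferase luminescence.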

Experiment [16] has as its target Mitogen-activated protein kinase 10 (Mus musculus) (UniProt Q61831). The experiment is described as follows: JNK3 AlphaScreen Assay (AID 530; active means well fitted curve in either direction with a large enough effect, not every such curve was filed as active). To be noted: JNK3 lysate, c-Jun phosphorylation; series mostly up to 57.1 µM. Put shortly:
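HepG2 lysate (IL-1b/TNFa pre-activated) + biotin-GST-cJun 1-79 + anti-pSer73 cJun; cpd titration, 15 min RT; ATP 10 uM start; Tris pH 7.6, MgCl2, DTT, vanadate; beads in EDTA buffer; AlphaScreen.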

Experiment [17] addresses Cytochrome P450 2C19 (Homo sapiens) (UniProt P33261). The experiment is described as follows: qHTS Assay for Inhibitors and Substrates of Cytochrome P450 2C19 (AID 899). Further: potency means the concentration at half of the fitted maximal effect; nearly all actives have a fitted effect of over 60% in size. To be noted: recombinant CYP2C19, luciferin-H EGE luminescence; series mostly up to 57.1 µM. In outline: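 Luminescent read-out of luciferin formed from Luciferin-H EGE (10uM, equal to KM). Enzyme 5nM in 50mM KPO4; compound added, 10 min at 37C, then NADPH regenerating system for 60 min at 37C. Full inhibition defined by 57uM ketoconazole.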

Experiment [18] addresses Cytochrome P450 2C9 (Homo sapiens) (UniProt P11712). The experiment is described as follows: qHTS Assay for Inhibitors and Substrates of Cytochrome P450 2C9 (AID 883). Further: potency means the concentration at half of the fitted maximal effect; nearly all actives have a fitted effect of over 60% in size. To be noted: recombinant CYP2C9, luciferin-H luminescence, 60 min; series mostly up to 57.1 µM. In outline:
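10nM CYP2C9 + 100uM Luciferin-H (=KM), 25mM KPO4; cpd 10 min 37C; NADPH regen, 60 min 37C; stop/detect with P450 Glo-Buffer 20 min; luminescence. Norm. to 57uM sulphaphenazole as full inhibition.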

Experiment [19] addresses Cytochrome P450 2D6 (Homo sapiens) (UniProt P10635). The experiment is described as follows: qHTS Assay for Inhibitors and Substrates of Cytochrome P450 2D6 (AID 891). Further: potency means the concentration at half of the fitted maximal effect; nearly all actives have a fitted effect of over 60% in size. To be noted: recombinant CYP2D6, luciferin-ME EGE luminescence; series mostly up to 57.1 µM. In outline: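 Luminescent read-out of luciferin formed by 5 nM human CYP2D6 demethylating 30 uM Luciferin-ME EGE (Km level) over 60 min at room temperature after NADPH regeneration addition. Data normalized to full inhibition by 1.43 uM quinidine.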

Unmarked numbers belong to inactive results. Inconclusive results are not listed. Activity calls are given as the source filed them. Unless noted, the call rests on the fitted dose curve; in most records, active means well fitted curve in the direction sought with a large enough effect; inconclusive means small, poorly fitted or top-dose-only effect, or another doubt; inactive means no such curve, though single readings can be large; an effect the other way counts as inactive or inconclusive.

Chain of Glucocorticoid receptor (Homo sapiens) (P04150 whole entry, looked up): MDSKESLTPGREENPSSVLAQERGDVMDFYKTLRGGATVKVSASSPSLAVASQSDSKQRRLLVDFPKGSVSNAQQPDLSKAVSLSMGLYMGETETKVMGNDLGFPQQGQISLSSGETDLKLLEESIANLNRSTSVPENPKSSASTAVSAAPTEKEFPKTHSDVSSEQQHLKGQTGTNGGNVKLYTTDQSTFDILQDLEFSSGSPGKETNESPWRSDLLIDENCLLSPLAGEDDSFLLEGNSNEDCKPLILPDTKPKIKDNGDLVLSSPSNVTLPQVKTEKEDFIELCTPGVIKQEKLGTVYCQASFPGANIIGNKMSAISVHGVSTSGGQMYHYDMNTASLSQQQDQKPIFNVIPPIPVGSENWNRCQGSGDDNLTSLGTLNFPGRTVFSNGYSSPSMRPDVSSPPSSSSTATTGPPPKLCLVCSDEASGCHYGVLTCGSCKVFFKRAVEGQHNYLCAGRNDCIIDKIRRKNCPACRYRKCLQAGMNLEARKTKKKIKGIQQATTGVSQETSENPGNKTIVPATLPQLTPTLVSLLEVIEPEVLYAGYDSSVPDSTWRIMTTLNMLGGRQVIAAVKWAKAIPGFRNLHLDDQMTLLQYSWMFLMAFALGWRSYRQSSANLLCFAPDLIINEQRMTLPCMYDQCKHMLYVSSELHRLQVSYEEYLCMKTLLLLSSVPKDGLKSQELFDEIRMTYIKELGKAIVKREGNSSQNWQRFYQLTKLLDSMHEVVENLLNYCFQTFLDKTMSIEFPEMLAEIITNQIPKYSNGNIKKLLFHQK
Chain of Cytochrome P450 1A2 (Homo sapiens) (P05177 whole entry, looked up): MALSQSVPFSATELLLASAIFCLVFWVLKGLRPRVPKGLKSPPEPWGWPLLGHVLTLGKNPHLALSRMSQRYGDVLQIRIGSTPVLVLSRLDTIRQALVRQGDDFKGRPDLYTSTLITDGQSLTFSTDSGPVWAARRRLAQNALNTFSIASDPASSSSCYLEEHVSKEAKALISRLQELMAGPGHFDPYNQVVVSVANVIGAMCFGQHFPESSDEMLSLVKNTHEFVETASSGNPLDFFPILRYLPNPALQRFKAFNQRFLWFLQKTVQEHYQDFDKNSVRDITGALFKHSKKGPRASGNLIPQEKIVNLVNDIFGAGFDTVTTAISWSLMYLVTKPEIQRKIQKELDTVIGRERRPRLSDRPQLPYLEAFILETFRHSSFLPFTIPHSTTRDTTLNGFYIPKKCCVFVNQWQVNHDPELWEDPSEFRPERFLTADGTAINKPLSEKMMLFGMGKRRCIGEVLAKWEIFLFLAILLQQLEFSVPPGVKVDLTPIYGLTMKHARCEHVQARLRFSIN
Chain of Dual specificity protein kinase CLK4 (Homo sapiens) (Q9HAZ1 whole entry, looked up): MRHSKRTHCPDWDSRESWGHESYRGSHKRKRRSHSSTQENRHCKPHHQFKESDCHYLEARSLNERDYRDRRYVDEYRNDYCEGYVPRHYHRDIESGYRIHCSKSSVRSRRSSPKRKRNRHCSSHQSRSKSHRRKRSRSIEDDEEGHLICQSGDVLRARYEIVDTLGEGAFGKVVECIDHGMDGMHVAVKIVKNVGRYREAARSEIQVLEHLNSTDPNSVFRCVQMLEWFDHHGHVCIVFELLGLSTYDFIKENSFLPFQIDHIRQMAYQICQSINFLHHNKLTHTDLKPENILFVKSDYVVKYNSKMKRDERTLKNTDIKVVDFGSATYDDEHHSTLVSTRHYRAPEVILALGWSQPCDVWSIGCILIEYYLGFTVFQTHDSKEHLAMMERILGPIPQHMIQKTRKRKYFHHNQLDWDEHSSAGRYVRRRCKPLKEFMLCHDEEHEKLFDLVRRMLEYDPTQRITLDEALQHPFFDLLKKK
Chain of Cytochrome P450 2C19 (Homo sapiens) (P33261 whole entry, looked up): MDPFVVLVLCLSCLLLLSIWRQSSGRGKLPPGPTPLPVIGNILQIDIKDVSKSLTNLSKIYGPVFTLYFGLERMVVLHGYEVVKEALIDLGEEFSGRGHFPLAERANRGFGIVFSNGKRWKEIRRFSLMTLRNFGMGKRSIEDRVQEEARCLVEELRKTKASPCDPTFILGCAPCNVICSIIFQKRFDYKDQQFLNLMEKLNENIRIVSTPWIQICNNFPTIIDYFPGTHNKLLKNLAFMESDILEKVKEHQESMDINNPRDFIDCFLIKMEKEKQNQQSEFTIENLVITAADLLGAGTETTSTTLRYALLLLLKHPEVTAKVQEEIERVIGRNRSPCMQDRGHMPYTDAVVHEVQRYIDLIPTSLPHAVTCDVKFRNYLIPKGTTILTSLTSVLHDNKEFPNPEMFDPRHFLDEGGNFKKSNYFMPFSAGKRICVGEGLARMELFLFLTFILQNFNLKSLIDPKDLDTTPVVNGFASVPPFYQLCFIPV
Chain of Cytochrome P450 3A4 (Homo sapiens) (P08684 whole entry, looked up): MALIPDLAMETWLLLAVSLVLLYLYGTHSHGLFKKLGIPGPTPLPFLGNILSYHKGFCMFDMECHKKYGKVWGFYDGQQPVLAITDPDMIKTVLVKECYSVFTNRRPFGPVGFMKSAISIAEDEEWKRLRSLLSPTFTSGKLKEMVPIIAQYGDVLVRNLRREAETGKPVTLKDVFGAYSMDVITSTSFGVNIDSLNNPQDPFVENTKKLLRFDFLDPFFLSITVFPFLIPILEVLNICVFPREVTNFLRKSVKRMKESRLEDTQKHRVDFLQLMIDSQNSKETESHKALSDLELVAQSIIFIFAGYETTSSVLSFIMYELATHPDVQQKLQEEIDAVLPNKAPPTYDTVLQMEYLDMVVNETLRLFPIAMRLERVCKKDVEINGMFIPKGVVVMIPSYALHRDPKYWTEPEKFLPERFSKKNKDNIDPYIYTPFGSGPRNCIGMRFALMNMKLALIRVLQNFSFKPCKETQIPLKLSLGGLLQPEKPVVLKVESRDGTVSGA
Chain of Ubiquitin carboxyl-terminal hydrolase 1 (Homo sapiens) (O94782 whole entry, looked up): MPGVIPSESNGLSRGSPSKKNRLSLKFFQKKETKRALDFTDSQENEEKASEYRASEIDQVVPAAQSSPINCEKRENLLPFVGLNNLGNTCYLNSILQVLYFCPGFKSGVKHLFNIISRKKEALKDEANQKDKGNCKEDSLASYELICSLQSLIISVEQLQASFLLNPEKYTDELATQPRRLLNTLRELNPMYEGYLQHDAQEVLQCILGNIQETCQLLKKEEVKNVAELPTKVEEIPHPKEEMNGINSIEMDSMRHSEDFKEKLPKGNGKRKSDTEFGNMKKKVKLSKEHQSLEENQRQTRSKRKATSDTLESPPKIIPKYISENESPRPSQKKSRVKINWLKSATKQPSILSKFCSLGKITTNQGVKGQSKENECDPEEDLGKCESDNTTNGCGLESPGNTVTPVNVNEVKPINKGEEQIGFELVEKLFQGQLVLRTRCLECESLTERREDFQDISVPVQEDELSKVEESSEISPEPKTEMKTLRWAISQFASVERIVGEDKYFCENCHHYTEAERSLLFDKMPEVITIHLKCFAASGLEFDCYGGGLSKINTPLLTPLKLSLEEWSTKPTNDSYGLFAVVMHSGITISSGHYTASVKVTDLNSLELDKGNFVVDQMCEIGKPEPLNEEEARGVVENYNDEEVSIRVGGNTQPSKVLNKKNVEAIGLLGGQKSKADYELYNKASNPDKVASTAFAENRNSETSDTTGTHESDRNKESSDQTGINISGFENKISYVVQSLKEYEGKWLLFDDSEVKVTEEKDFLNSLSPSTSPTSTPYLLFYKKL
Chain of Lysosomal acid glucosylceramidase (Homo sapiens) (P04062 whole entry, looked up): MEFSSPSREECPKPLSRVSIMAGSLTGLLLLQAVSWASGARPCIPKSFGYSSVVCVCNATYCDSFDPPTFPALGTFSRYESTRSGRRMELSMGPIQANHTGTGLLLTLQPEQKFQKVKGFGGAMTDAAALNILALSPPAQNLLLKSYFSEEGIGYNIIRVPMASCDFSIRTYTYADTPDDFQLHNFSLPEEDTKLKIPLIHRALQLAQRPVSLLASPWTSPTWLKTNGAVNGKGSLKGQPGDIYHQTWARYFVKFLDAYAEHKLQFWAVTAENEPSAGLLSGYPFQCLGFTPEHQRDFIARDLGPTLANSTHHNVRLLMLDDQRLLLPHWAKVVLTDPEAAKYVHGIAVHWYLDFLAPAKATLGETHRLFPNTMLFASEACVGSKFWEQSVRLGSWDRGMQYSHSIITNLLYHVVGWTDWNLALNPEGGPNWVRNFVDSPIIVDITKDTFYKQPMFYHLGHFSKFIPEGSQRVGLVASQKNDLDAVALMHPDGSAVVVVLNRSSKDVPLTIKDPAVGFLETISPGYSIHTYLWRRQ
Chain of Cytochrome P450 2C9 (Homo sapiens) (P11712 whole entry, looked up): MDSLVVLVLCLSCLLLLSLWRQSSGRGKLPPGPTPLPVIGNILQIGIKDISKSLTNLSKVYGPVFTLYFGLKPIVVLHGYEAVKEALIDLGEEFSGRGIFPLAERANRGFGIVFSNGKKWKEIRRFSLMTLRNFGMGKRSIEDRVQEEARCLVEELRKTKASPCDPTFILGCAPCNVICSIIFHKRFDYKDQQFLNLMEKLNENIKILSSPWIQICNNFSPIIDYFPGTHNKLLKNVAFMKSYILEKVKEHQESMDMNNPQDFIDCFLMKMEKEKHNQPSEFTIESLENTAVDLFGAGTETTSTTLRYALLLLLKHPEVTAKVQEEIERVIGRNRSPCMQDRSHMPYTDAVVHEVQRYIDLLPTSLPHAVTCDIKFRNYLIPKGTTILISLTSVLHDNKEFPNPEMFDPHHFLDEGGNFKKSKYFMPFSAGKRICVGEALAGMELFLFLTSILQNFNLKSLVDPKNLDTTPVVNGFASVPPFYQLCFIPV

As to `COc1cccc(-c2nccc(NCc3cccnc3)n2)c1`, the Potency in experiment [1] is over 11.4 µM; in experiment [3] it was 0.158 µM (active); in experiment [6], over 46 µM; in [7] it was over 46 µM; in experiment [9] it was 1.26 µM (active); in [11], 7.08 µM (active). In addition, the figures for the Potency in [12] and in [13] were 7.08 µM (active) and 6.31 µM (active), respectively. The activity change, negative = inhibition in experiment [2] is -20.9%; in [4], 8.95%. Further, the activity, negative = inhibition in experiment [5] is -2.24%. In addition, the Potency result in experiment [8], in experiment [10] and in experiment [14] was “inactive” throughout. The outcome in experiment [15] was inactive.

As to `Cc1ccccc1-c1cncnc1Nc1ccccc1`, the Potency is over 11.4 µM in experiment [1]; 15.8 µM (active) in experiment [3]; over 46 µM in experiment [6]; over 46 µM in experiment [7]; 0.631 µM (active) in experiment [9]; 3.16 µM (active) in experiment [17]. The results for the activity change, negative = inhibition in experiment [2] and in experiment [4] were -10.9% and -1.77%, respectively. Besides, in experiment [5], the activity, negative = inhibition is 16%. Also, the Potency entry in [16], in experiment [10], in experiment [11], in experiment [12], in experiment [13] and in experiment [14] was “inactive” throughout. Besides, in experiment [15], the outcome was inactive.

As for `O=c1c(-c2cccc(F)c2)nc2cncnc2n1Cc1ccccc1Cl`, the Potency was over 11.4 µM in [1]; 3.98 µM (active) in experiment [3]; over 9.22 µM in experiment [6]; over 46 µM in experiment [7]; 7.94 µM (active) in experiment [18]; 0.794 µM (active) in experiment [17]. Also, the figures for the activity change, negative = inhibition in experiment [2] and in experiment [4] were -4.26% and -7.87%, respectively. For the same compound, the activity, negative = inhibition in [5] was 4.32%. The Potency entry in [16], in experiment [10], in experiment [11], in [12], in experiment [13] and in [14] was “inactive” each time. Moreover, the outcome in experiment [15] was inactive.

Take `COc1ccc(CNc2ccnc(-c3ccccc3OC)n2)c(OC)c1`: the Potency in experiment [1] is over 11.4 µM; in experiment [3], 5.01 µM (active); in experiment [6], over 46 µM; in experiment [7], over 46 µM; in [9], 6.31 µM (active); in experiment [19], 3.98 µM (active). For the same compound, the activity change, negative = inhibition in [2] was 3.33%; in experiment [4], -9.22%. The activity, negative = inhibition in [5] was 1.07%. Moreover, the Potency result in experiment [16], in [10], in [11], in experiment [12] and in experiment [13] was “inactive” throughout. Also, the result in experiment [15] was inactive.

Regarding `CN(C)c1ccc(-c2cncnc2N(C)Cc2ccco2)cc1`, the Potency in [1] is over 11.4 µM; in experiment [3] it was 0.631 µM (active); in [6], over 46 µM; in experiment [7], over 46 µM; in experiment [9], 0.631 µM (active); in experiment [17], 0.251 µM (active). Moreover, the figures for the Potency in experiment [11] and in experiment [12] were 15.8 µM (active) and 17.8 µM (active), respectively. Moreover, the activity change, negative = inhibition in [2] was -22.2%; in [4], -8.48%. The activity, negative = inhibition in experiment [5] is -5.82%. Moreover, the Potency result in [10], in experiment [13] and in experiment [14] was “inactive” throughout. For the same compound, in experiment [15], the outcome was inactive.

On to `COc1ccccc1CCn1c(=O)c(-c2ccc(F)c(F)c2)nc2cncnc21`, for which the Potency was over 11.4 µM in experiment [1]; 2 µM (active) in experiment [3]; over 9.22 µM in experiment [6]; over 46 µM in experiment [7]; 6.31 µM (active) in experiment [18]; 3.16 µM (active) in experiment [9]. In experiment [17], the Potency is 1.26 µM (active). Also, the activity change, negative = inhibition is -18.1% in experiment [2] and 1.01% in experiment [4]. The activity, negative = inhibition in [5] is 10.7%. In addition, the Potency result in experiment [16], in experiment [10], in [11], in experiment [12], in [13] and in experiment [14] was “inactive” throughout. Further, the result in experiment [15] was inactive.
